Measurements reported in PubChem BioAssay AID1159580 (chemical genetic matrix, 2015).
Hit rate of the full screen: of about 5,500 compounds, about 2,000 (36%) were called active. About 18% were inconclusive and are not listed. Rule as the data show it: active = normalized growth mostly below about 0.91 (no sharp cut-off); inconclusive = no clear call, values can overlap the other calls; inactive = mostly above about 0.92. This is one part of the list.

Experiment: chemical genetic growth profiling, strain panel (AID 1159580);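 also: tested at 20 µM; growth read once vehicle control cultures reached saturation at 30 °C; 1 = growth at the plate median or of vehicle wells; lower values mean less growth of the strain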
Details: S. cerevisiae deletion strains, growth OD

Measured: normalized growth

Cc1scc2c1N(C(=O)CN1CCN(C)CC1)c1ccccc1NC2=O
inactive: locus YAL013W, strain DEP1, stronger effect = lower value 0.967 | locus YAL021C, strain ccr4, stronger effect = lower value 0.984 | locus YAL026C, strain drs2, stronger effect = lower value 0.972 | locus YAL030W, strain snc1, stronger effect = lower value 0.939 | locus YAL040C, strain CLN3, stronger effect = lower value 0.985 | locus YBL061C, strain skt5, stronger effect = lower value 0.963 | locus YBR009C, strain hhf1, stronger effect = lower value 0.989 | locus YBR023C, strain chs3, stronger effect = lower value 0.947 | locus YBR171W, strain sec66, stronger effect = lower value 0.954 | locus YBR231C, strain swc5, stronger effect = lower value 0.972 | locus YBR279W, strain paf1, stronger effect = lower value 0.958 | locus YCL011C, strain gbp2, stronger effect = lower value 0.954 | locus YCL016C, strain dcc1, stronger effect = lower value 0.975 | locus YCL061C, strain MRC1 (second series), stronger effect = lower value 1 | locus YCL069W, strain vba3, stronger effect = lower value 0.971 | locus YCR088W, strain abp1, stronger effect = lower value 0.969 | locus YDL005C, strain med2, stronger effect = lower value 0.956 | locus YDL040C, strain nat1, stronger effect = lower value 0.967 | locus YDR001C, strain nth1, stronger effect = lower value 0.948 | locus YDR069C, strain doa4, stronger effect = lower value 0.922 | locus YDR137W, strain rgp1, stronger effect = lower value 0.941 | locus YDR150W, strain NUM1, stronger effect = lower value 0.998 | locus YDR159W, strain sac3, stronger effect = lower value 0.94 | locus YDR195W, strain ref2 0.899 | locus YDR297W, strain sur2, stronger effect = lower value 0.974 | locus YDR334W, strain swr1, stronger effect = lower value 0.943 | locus YDR335W, strain msn5, stronger effect = lower value 0.955 | locus YDR363W, strain ESC2, stronger effect = lower value 0.984 | locus YDR392W, strain spt3, stronger effect = lower value 1.01 | locus YEL003W, strain gim4, stronger effect = lower value 0.976 | locus YEL037C, strain rad23, stronger effect = lower value 0.957 | locus YEL061C, strain CIN8 (second series), stronger effect = lower value 0.96 | locus YER002W, strain NOP16, stronger effect = lower value 1 | locus YER015W, strain faa2, stronger effect = lower value 0.974 | locus YER016W, strain bim1, stronger effect = lower value 0.967 | locus YER111C, strain swi4, stronger effect = lower value 0.965 | locus YER155C, strain BEM2 (second series), stronger effect = lower value 0.939 | locus YFR010W, strain ubp6, stronger effect = lower value 0.95 | locus YGL167C, strain pmr1, stronger effect = lower value 0.943 | locus YGL173C, strain kem1, stronger effect = lower value 0.978 | locus YGL227W, strain vid30, stronger effect = lower value 0.947 | locus YGL240W, strain doc1, stronger effect = lower value 0.966 | locus YGL253W, strain hxk2, stronger effect = lower value 0.965 | locus YGR078C, strain PAC10, stronger effect = lower value 0.996 | locus YHR013C, strain ard1, stronger effect = lower value 0.967 | locus YHR027C, strain rpn1, stronger effect = lower value 0.966 | locus YHR030C, strain SLT2, stronger effect = lower value 1.08 | locus YHR079C, strain IRE1, stronger effect = lower value 1.1 | locus YHR142W, strain chs7, stronger effect = lower value 0.942 | locus YJL092W, strain hpr5, stronger effect = lower value 0.965 | locus YJL095W, strain BCK1 (second series), stronger effect = lower value 0.96 | locus YJL095W, strain BCK1, stronger effect = lower value 1.11 | locus YJL115W, strain asf1, stronger effect = lower value 0.952 | locus YJL129C, strain trk1, stronger effect = lower value 0.948 | locus YJL154C, strain vps35, stronger effect = lower value 0.961 | locus YJL164C, strain tpk1, stronger effect = lower value 0.995 | locus YJL166W, strain qcr8, stronger effect = lower value 0.949 | locus YJL187C, strain SWE1, stronger effect = lower value 0.968 | locus YJR066W, strain TOR1, stronger effect = lower value 0.962 | locus YJR075W, strain HOC1, stronger effect = lower value 0.979 | locus YKL160W, strain elf1, stronger effect = lower value 0.981 | locus YKR026C, strain gcn3, stronger effect = lower value 0.96 | locus YKR091W, strain srl3, stronger effect = lower value 0.977 | locus YLL001W, strain dnm1, stronger effect = lower value 0.968 | locus YLL026W, stronger effect = lower value 0.949 | locus YLL041C, strain sdh2, stronger effect = lower value 0.968 | locus YLR027C, strain aat2, stronger effect = lower value 0.977 | locus YLR113W, strain HOG1, stronger effect = lower value 0.977 | locus YLR221C, strain rsa3, stronger effect = lower value 0.995 | locus YLR258W, strain gsy2, stronger effect = lower value 0.963 | locus YLR262C, strain YPT6 (second series), stronger effect = lower value 0.962 | locus YLR320W, strain mms22, stronger effect = lower value 1 | locus YLR342W, strain FKS1, stronger effect = lower value 0.98 | locus YLR357W, strain rsc2, stronger effect = lower value 0.948 | locus YLR370C, strain arc18, stronger effect = lower value 0.945 | locus YLR384C, strain iki3, stronger effect = lower value 0.962 | locus YML120C, strain ndi1, stronger effect = lower value 0.964 | locus YMR058W, strain fet3, stronger effect = lower value 0.952 | locus YMR125W, strain sto1, stronger effect = lower value 0.948 | locus YMR129W, stronger effect = lower value 0.982 | locus YMR205C, strain PFK2, stronger effect = lower value 0.967 | locus YMR231W, strain pep5, stronger effect = lower value 0.972 | locus YMR263W, strain SAP30, stronger effect = lower value 0.989 | locus YMR307W, strain GAS1, stronger effect = lower value 0.981 | locus YNL071W, strain lat1, stronger effect = lower value 0.979 | locus YNL153C, strain GIM3, stronger effect = lower value 1 | locus YNL175C, strain NOP13, stronger effect = lower value 1.02 | locus YNL183C, strain NPR1, stronger effect = lower value 0.938 | locus YNL197C, strain WHI3, stronger effect = lower value 0.979 | locus YNL209W, strain ssb2, stronger effect = lower value 0.973 | locus YNL224C, strain SQS1, stronger effect = lower value 1.02 | locus YNL248C, strain rpa49, stronger effect = lower value 0.964 | locus YNL322C, strain KRE1 (second series), stronger effect = lower value 0.967 | locus YNL322C, strain KRE1, stronger effect = lower value 0.972 | locus YNR049C, strain mso1, stronger effect = lower value 0.962 | locus YOR001W, strain rrp6, stronger effect = lower value 0.972 | locus YOR070C, strain gyp1, stronger effect = lower value 0.984 | locus YOR080W, strain dia2, stronger effect = lower value 0.958 | locus YOR083W, strain WHI5 (second series), stronger effect = lower value 0.995 | locus YOR083W, strain WHI5, stronger effect = lower value 0.982 | locus YOR106W, strain vam3, stronger effect = lower value 0.948 | locus YOR231W, strain MKK1, stronger effect = lower value 1.05 | locus YOR265W, strain rbl2, stronger effect = lower value 0.965 | locus YOR270C, strain vph1, stronger effect = lower value 0.866 | locus YOR290C, strain snf2, stronger effect = lower value 0.974 | locus YPL051W, strain arl3, stronger effect = lower value 0.985 | locus YPL055C, strain LGE1, stronger effect = lower value 0.962 | locus YPL078C, strain atp4, stronger effect = lower value 0.957 | locus YPL106C, strain sse1, stronger effect = lower value 0.936 | locus YPL240C, strain hsp82, stronger effect = lower value 0.979 | locus YPL241C, strain CIN2, stronger effect = lower value 1 | locus YPL256C, strain CLN2, stronger effect = lower value 1.1
